Assay [1] is described as follows: NCI Yeast Anticancer Drug Screen. Data for the rad50 strain (AID 155).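 Note: 0% = growth of vehicle-only cultures of the same strain.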 The settings on record: S. cerevisiae rad50 strain growth inhibition; at 50.0 µM; active compounds read high. In outline:
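A DNA repair-deficient yeast mutant serves as the test organism; compound-induced growth inhibition is calculated against vehicle-treated cells.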

Assay [2] can be described thus: NCI Yeast Anticancer Drug Screen. Data for the mec2-1 strain (AID 157). The settings on record: S. cerevisiae mec2-1 strain, at 50.0 µM, active compounds read high. In outline: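 Cells of the genetically defined mec2-1 yeast strain are incubated with test compound. Inhibition of growth is calculated against vehicle-treated controls.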
A short description of assay [3]: NCI Yeast Anticancer Drug Screen. Data for the sgs1 mgt1 strain (AID 161).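 Note: 0% = growth of cultures given vehicle only.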 The following applies: S. cerevisiae sgs1 mgt1 strain, at 50.0 µM, active compounds read high. An outline of the steps:
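Mutant yeast exposed to compound; growth scored against vehicle-only wells.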

The nature of assay [4]: NCI Yeast Anticancer Drug Screen. Data for the cln2 rad14 strain (AID 165).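 Note: 0% = growth equal to vehicle treated cultures.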 The following applies: S. cerevisiae cln2 rad14 strain, at 50.0 µM, active compounds read high. In outline:
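The screen exposed genetically defined yeast (cln2 rad14) to test compounds and scored growth inhibition relative to vehicle-treated controls.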

Assay [5] can be described thus: NCI Yeast Anticancer Drug Screen. Data for the bub3 strain (AID 167). The settings on record: S. cerevisiae bub3 mutant strain, at 50.0 µM, active compounds read high. An outline of the steps:
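Inhibition values come from growth of compound-treated mutant yeast normalised to vehicle-treated controls.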

Assay [6] in a line: NCI Yeast Anticancer Drug Screen. Data for the mlh1 rad18 strain (AID 175). The settings on record: S. cerevisiae mlh1 rad18 strain growth inhibition; at 50.0 µM; active compounds read high. An outline of the steps: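 Compound-treated yeast growth, normalised to vehicle controls. Strain bears defined DNA repair mutations.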

The panel holds about 79,000 compounds, 15% with a hit somewhere; the sample as a whole holds those more often. Unmarked numbers belong to inactive results. The source made the active and inactive calls. Cut-off read from the data, not from the text of the source: active = growth inhibition above about 70%; inactive = the rest.

In the case of `CC(=O)OC/C(=C/C#N)C1CCC2C3CCC4CC(OC(C)=O)CCC4(C)C3CCC12C` (stereo unspecified), the growth inhibition in assay [1] is 47%; in assay [2], 30.7%; in assay [3] it was 45.5%; in assay [4], 40%; in assay [5], 21.5%; in assay [6], 57.5%.
Take `Cc1ccc(O)c(C)n1`: the growth inhibition in assay [1] is 4.2%; in assay [2] it was 14%; in assay [3] it was 0.15%; in assay [4], 7%; in assay [5] it was -0.2%; in assay [6], -2.9%.
For `O=C1CCCC2C1C1CCCC(=O)C21` (stereo unspecified), the growth inhibition in assay [1] is 6.95%; in assay [2], -7.45%; in assay [3], 3.1%; in assay [4], 0.9%; in assay [5], 3.15%; in assay [6], 20.2%.
Regarding `COc1cc(C(C)c2cc3c(cc2O)OCO3)cc(OC)c1OC` (stereo unspecified), the growth inhibition is -31.2% in assay [1]; -26.1% in assay [2]; -15.6% in assay [3]; 8.5% in assay [4]; 26.8% in assay [5]; -16.4% in assay [6].
As for `CCOC(=O)C1(Br)C(c2ccccc2)NC(=O)NC1(C)Br` (stereo unspecified), the growth inhibition in assay [1] was 9.15%; in assay [2] it was -12.2%; in assay [3], 0.6%; in assay [4] it was 12.8%; in assay [5], -1.75%; in assay [6], -14.6%.
Take `O=[N+]([O-])c1ccc(C2SCc3nc4ccccc4n32)cc1` (stereo unspecified): the growth inhibition in assay [1] was 3.4%; in assay [2] it was -14.2%; in assay [3], 49.1%; in assay [4] it was 15.2%; in assay [5] it was 23.1%; in assay [6] it was -2.65%.
Turning to `Nc1c(F)c(F)c(C(=O)O)c(F)c1F`, the growth inhibition in assay [1] is -16.1%; in assay [2], -20.6%; in assay [3], -10.4%; in assay [4] it was -3.9%; in assay [5], -4.8%; in assay [6] it was -29.4%.
In the case of `O=C(Nc1ccc(Cl)cc1C(F)(F)F)C(=O)Nn1c(=S)[nH]c2ccccc2c1=O`, the growth inhibition was -5.9% in assay [1]; -15.2% in assay [2]; 8.5% in assay [3]; -2.7% in assay [4]; -1.1% in assay [5]; 18.9% in assay [6].
For `COc1nc(NC2OC(CO)C(O)C(O)C2O)c(C(C)=O)c(=O)[nH]1` (stereo unspecified), the growth inhibition in assay [1] is 2.8%; in assay [2], 1.05%; in assay [3] it was 12.6%; in assay [4] it was -0.1%; in assay [5], -14.8%; in assay [6] it was -3.95%.
With `COc1cccc(CSCC(=O)O)c1`, the growth inhibition in assay [1] is -9.3%; in assay [2] it was -26.5%; in assay [3] it was -44.2%; in assay [4], 7.25%; in assay [5], -17.6%; in assay [6], -1.6%.
In the case of `CCC(=O)Oc1ccccc1OC`, the growth inhibition in assay [1] was -28.8%; in assay [2], -7.25%; in assay [3], -6.05%; in assay [4], -0.3%; in assay [5], -31.9%; in assay [6], -16.9%.
In the case of `C=C1C(=C)C2C=CC1C1C3C(c4ccccn4)=NN=C(c4ccccn4)C3C21` (stereo unspecified), the growth inhibition in assay [1] was 54.4%; in assay [2], 66.2%; in assay [3] it was 68.8%; in assay [4], 74.5% (active); in assay [5] it was 66.6%; in assay [6] it was 62.5%.
Consider `COC(=O)CN(CC(=O)OC)C(C)=O`, for which the growth inhibition was -9.2% in assay [1]; -4.35% in assay [2]; -0.05% in assay [3]; 2.7% in assay [4]; 13.5% in assay [5]; 0.6% in assay [6].
In the case of `COc1ccc(Cl)[n+]([O-])n1`, the growth inhibition in assay [1] is -20.3%; in assay [2], -4.15%; in assay [3] it was -2%; in assay [4] it was 0.8%; in assay [5], -10.3%; in assay [6], -29.6%.
For the molecule `C=CCS(=O)CC(NC(=O)c1ccccc1)C(=O)O` (stereo unspecified), the growth inhibition in assay [1] is -32%; in assay [2], -3.75%; in assay [3] it was 20.6%; in assay [4], -15.4%; in assay [5], 4.1%; in assay [6] it was -13.4%.
As to `Cc1nc(C)c(N2CCN(S(=O)(=O)N(Cc3ccccc3)Cc3ccccc3)CC2)c(=O)[nH]1`, the growth inhibition in assay [1] is -22.7%; in assay [2], -5.95%; in assay [3], -32.3%; in assay [4] it was 3.85%; in assay [5], -5.65%; in assay [6] it was 4.2%.
For the molecule `Nc1nc(N)c2cc(N3CCCC3c3ccc(Cl)cc3)ccc2n1` (stereo unspecified), the growth inhibition in assay [1] was 90.8% (active); in assay [2] it was 92.5% (active); in assay [3], 91.5% (active); in assay [4], 90.5% (active); in assay [5] it was 91.6% (active); in assay [6], 91% (active).
On to `COc1cc(C2OC[C@@H]3C(=O)OC[C@H]23)cc(O)c1OC` (stereo partly specified), for which the growth inhibition in assay [1] is 3.35%; in assay [2], -1.6%; in assay [3] it was -33.1%; in assay [4], -13.3%; in assay [5], -38.8%; in assay [6], -23.7%.
As for `Cn1cnc([N+](=O)[O-])c1Sc1nnc(C(F)(F)F)n1C`, the growth inhibition is -7.6% in assay [1]; -6.95% in assay [2]; -9.65% in assay [3]; 7.5% in assay [4]; 3.6% in assay [5]; -6.95% in assay [6].
Consider `Cc1cc(C)c2c(=O)c3c(oc2c1)O[C@@](C)(CO)C[C@@H]3c1ccccc1`, for which the growth inhibition is 1.15% in assay [1]; 11.2% in assay [2]; 2.3% in assay [3]; 6.05% in assay [4]; 12% in assay [5]; 5.2% in assay [6].
Take `O=C(C(CO)c1ccccc1)N1CCOCC1` (stereo unspecified): the growth inhibition was -10.3% in assay [1]; -15.4% in assay [2]; -3.45% in assay [3]; -23.4% in assay [4]; 4.35% in assay [5]; 2.55% in assay [6].

Source of the values: PubChem BioAssay (NCI).
